From PubChem BioAssay
PostGolgi ctrl: growth inhibition of yeast control strain, primary screen, counter-screen for post-Golgi transport modulator project. efflux-deficient yeast background strain, growth absorbance A615, 16 h. 5% of 98,000 active. inhibition, % at 10 µM. AID 738, 2007
CYP2C19 act: human CYP2C19 activators, primary screen, biochemical, luminescence; recombinant CYP2C19, luciferin-H EGE luminescence; active compounds read high; 0 = fully inhibited enzyme, 1 = untreated enzyme; activation factor at 5 µM; 96,000 tested, under 10 active; AID 1025, 2008;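 active = activation factor of at least 2 at 5 µM in the primary screen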;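 note: 0 = wells with 2.5 mM tranylcypromine and 1 = vehicle-only wells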
CYP2C19 inh: blockers of cytochrome P450 2C19 activity – biochemical, luminescence, ADME assay, primary screen. inhibition, % at 5 µM. P33261. CYP2C19 Supersomes, luciferin-H EGE luminescence, 30 min. 21% of 96,000 active;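 active = CYP2C19 inhibition above a set limit at 5 µM in the primary screen, cut at about 50% in these data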;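 note: plate controls were negative control wells for no effect and 2.5 mM tranylcypromine positive control for full effect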
CYP2C9 act: human CYP2C9 activators, primary screen, biochemical, luminescence | Cytochrome P450 2C9 (Homo sapiens), P11712 | activation factor at 5 µM | AID 1024, 2008 | recombinant CYP2C9, luciferin-H conversion; active compounds read high; factor 1 = untreated enzyme, 0 = blocked | 1.4% of 96,000 active;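 active = activation factor of 2 or more for CYP2C9 at a 5 µM dose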;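 note: 0 = sulfaphenazole-blocked wells and 1 = vehicle-only wells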
Target sequence (P11712 whole entry, looked up): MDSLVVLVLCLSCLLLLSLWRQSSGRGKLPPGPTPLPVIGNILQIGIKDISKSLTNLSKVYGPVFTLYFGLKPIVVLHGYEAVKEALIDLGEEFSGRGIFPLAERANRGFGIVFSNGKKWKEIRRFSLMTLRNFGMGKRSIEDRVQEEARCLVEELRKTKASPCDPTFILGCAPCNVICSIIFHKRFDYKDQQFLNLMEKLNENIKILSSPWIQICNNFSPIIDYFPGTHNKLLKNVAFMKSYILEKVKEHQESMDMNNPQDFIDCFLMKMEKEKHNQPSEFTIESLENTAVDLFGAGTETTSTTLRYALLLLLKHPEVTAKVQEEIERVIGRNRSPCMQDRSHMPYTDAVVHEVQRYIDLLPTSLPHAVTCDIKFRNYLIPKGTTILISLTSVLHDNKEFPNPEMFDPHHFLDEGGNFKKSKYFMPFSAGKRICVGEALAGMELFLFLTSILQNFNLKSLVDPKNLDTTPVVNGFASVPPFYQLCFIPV
CYP2C9 inhib: blockers of cytochrome P450 2C9 activity – biochemical, luminescence, ADME assay, primary screen | P11712 | CYP2C9 Supersomes, luciferin-H conversion | inhibition, % at 5 µM | 20% of 96,000 active | AID 777, 2007;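 active = blocking of liver enzyme CYP2C9 beyond about 50% at 5 µM, limit read from the data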
PostGolgi yeast: phenotypic screen on post-Golgi transport, primary screen | inhibition, % at 10 µM | post-Golgi transport phenotypic cell assay | 0.9% of 98,000 active;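 note: yeast cells grown in 1536-well plates; yeast grown about 18 h at 30C before absorbance read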
The depositor's hits bear a star; . = not tested or not shown. Shown are actives, neighbours in structure and some others; about 32% of the full set was active somewhere. Cut-off read from the data, not from the text of the source, unless noted: active = inhibition above about 30%; inactive = the rest.

SMILES	PostGolgi ctrl	CYP2C19 act	CYP2C19 inh	CYP2C9 act	CYP2C9 inhib	PostGolgi yeast
O=C1CCc2cc(S(=O)(=O)N3CCC(C(=O)NC4CCCc5ccccc54)CC3)ccc2N1 (stereo unspecified)	7.4	0.9	11.8	0.9	5.4	-0.8
CSc1ccccc1NC(=O)CCn1c(=O)sc2ccccc21	2.1	0.5	51.5*	1	3.5	3.1
O=C(CCN1C(=O)c2ccccc2C1=O)NCCC1=CCCCC1	-3.4	.	.	.	.	1.2
Cc1cccc(C2CC(c3ccccc3)Nc3nc(N)nn32)c1 (stereo unspecified)	5.9	0.9	10.3	0.9	9.2	-6.2
CC1Cc2ccccc2N1C(=O)Cn1c(=O)oc2cc(S(=O)(=O)N3CCCCC3)ccc21 (stereo unspecified)	23.6	0.5	52.5*	0.4	64.9*	9.6
O=C(Nc1ccccc1)N1CCCC(c2nc(-c3ccc(F)cc3)no2)C1 (stereo unspecified)	23.1	0.6	35.7	0.5	47.6	-4.1
N#CC1=C(SCC(=O)c2cc3ccccc3oc2=O)NC(=O)C(C#N)C12CCCC2 (stereo unspecified)	7.8	0.5	52.0*	0.1	88.4*	8.7
COc1ccccc1NS(=O)(=O)c1ccc(OC)c(OC)c1	2.8	0	99.0*	2.6*	-158.6	-0.3
O=C1CNC(=O)N1Cc1ccc(Br)cc1	7.2	0.6	36.9	0.8	16.7	2.7
CCOc1ccc(NC(=O)CN2C(=O)C3CCCN3C2=O)cc1 (stereo unspecified)	-5.1	1.1	-9.4	1	2.0	0.4
CCCCn1c(=O)[nH]c2ccccc21	5.2	0.7	29.0	1	0.7	-7.0
CCCn1c(N)c(C(=O)CSc2nc(C)cs2)c(=O)n(C)c1=O	12.8	0.7	31.2	0.8	18.6	35.4*
Cc1cc2c(c(=O)o1)C(Cc1ccccc1)C(C#N)=C(N)O2 (stereo unspecified)	9.2	0.1	86.5*	0.4	63.0*	0.0
O=C(NCc1cccnc1)c1noc2c1CCCCC2	4.8	0.1	90.4*	1	0.4	0.2
Cc1sc(NC(=O)c2ccco2)c(CN2CCN(c3ccccc3)CC2)c1C	9.1	0.3	72.1*	0.2	80.4*	2.1
CCn1c(SCc2ccc(C(=O)Nc3nccs3)cc2)nnc1-c1ccc(N)cc1	13.2	0.7	28.9	0.3	67.8*	-4.3
COc1ccc(CCNC(=O)c2sc(=S)n(C)c2N)cc1	-1.1	0.6	42.0	0.4	60.5*	-7.5
Cn1cc(C(=O)c2cccc(Cl)c2Cl)cc1C(=O)O	1.1	1.1	-8.6	1.1	-7.6	-6.8
Cc1cccc(CN2C(=O)N/C(=C/c3cc(C)n(-c4ccccn4)c3C)C2=O)c1	7.5	0.5	46.6	0	97.5*	-1.1
CC(OC(=O)c1cc2sccc2n1C)C(=O)NCc1ccc2c(c1)OCO2 (stereo unspecified)	-4.3	0.7	31.8	0.2	82.3*	-2.5
COc1ccc(NC(=O)CC2Sc3ncnn3C2=O)cc1 (stereo unspecified)	8.6	1	-3.5	1.1	-8.1	-1.2
O=C(NC(Cc1c[nH]c2ccccc12)C(=O)O)c1ccco1 (stereo unspecified)	30.2*	1	-2.5	0.5	46.5	-8.4
Cc1cccc(NC(=O)c2oc3c(c2C)C(=O)CC(C)(C)C3)n1	1.9	1	4.4	0.8	18.1	2.6
O=C1c2oc3ccc(Cl)cc3c(=O)c2C(c2ccccn2)N1CCCN1CCOCC1 (stereo unspecified)	.	1	4.4	0.9	9.3	.
CCOC(=O)c1cnn(CCOC(=O)Cc2cccs2)c1NC(=O)Cc1cccs1	2.8	0.1	88.5*	0.1	89.0*	7.4
SMILES	PostGolgi ctrl	CYP2C19 act	CYP2C19 inh	CYP2C9 act	CYP2C9 inhib	PostGolgi yeast
Nc1nc2nc(-c3ccccc3)cc(=O)n2[nH]1	16.0	0.9	11.5	1	1.0	1.1
CCOC(=O)c1cnn2c(C(F)(F)F)cc(-c3cn(C)nc3C)nc12	-1.0	0.4	57.1*	0.2	84.7*	3.3
COC(=O)c1cc(C)sc1NC(=O)C1CC=CCC1C(=O)O (stereo unspecified)	-1.6	1	-3.1	0.6	44.5	-1.3
COC(=O)c1ccccc1NC(=O)C1CC(=O)N(c2ccc(C)c(C)c2)C1 (stereo unspecified)	6.3	0.6	37.4	1.5	-54.5	0.3
Cc1cccc(OC(=O)c2ccc3nccnc3c2)c1	10.1	0.9	7.0	0.5	53.7*	5.6
CCOc1ccc(C(=O)NC(=S)Nc2ccccc2N2CCC(C)CC2)cc1[N+](=O)[O-]	12.5	0.7	27.2	0.3	71.9*	15.1
CN(C)c1ccc(N/C=C/C(=O)c2ccccc2)cc1	3.4	0	98.7*	0.3	73.1*	-5.3
CCOc1cc(/C=C2\N=C(SC)SC2=O)cc([N+](=O)[O-])c1OC(C)=O	13.1	1	-2.3	0.3	71.4*	-4.4
Cc1ccc(S(=O)(=O)N2CCN(C(=O)CSc3nnc(C)s3)C2)cc1	2.4	0.7	27.4	1	-2.2	2.9
CCCc1nc(N2CCOCC2)c(C#N)c2c1CCCC2	38.9*	0.2	82.4*	0.3	72.1*	-1.1
CN(C)c1ccc(CNC(=O)C2CCN(S(=O)(=O)c3ccc4c(c3)CCC(=O)N4)CC2)cc1	7.1	1	-2.5	0.9	14.5	-3.7
COCCN1C(=O)C(CC(=O)Nc2ccccc2)SC1=Nc1ccc(OC)cc1 (stereo unspecified)	7.5	0.4	55.6*	0.2	81.2*	-10.2
CCOc1ccccc1C1CC(=O)Nc2c1c(=O)n(C)c(=O)n2C (stereo unspecified)	5.8	0.6	44.9	0.5	45.6	10.1
O=C(c1cccs1)N1CCN(S(=O)(=O)N2CCOCC2)CC1	5.5	0.4	58.5*	1.1	-9.1	-0.9
Cc1cccc(C)c1Nc1nnc(SCc2cc([N+](=O)[O-])cc3c2OCOC3)s1	33.4*	1.1	-5.2	0.5	51.3*	4.4
COc1ccc(OC)c(S(=O)(=O)n2nc(C)cc2C)c1	21.3	0.3	68.1*	0.9	14.3	14.1
C#CCN(C#N)c1nc(NCC)nc(NC(C)C)n1	1.5	0.8	15.1	0.7	34.4	-7.7
CCOc1ccc(C(=O)NCc2ccco2)cc1	1.6	0.3	65.5*	1	-1.4	-6.7
Cc1ccc(-c2csc3ncnc(SCC(=O)Nc4nnc(C)s4)c23)cc1	33.3*	1.2	-17.0	1	-2.2	-4.8
C/C(Cn1nc([N+](=O)[O-])cc1C)=N\NC(=O)c1ccc(C(C)(C)C)cc1	9.0	0.8	21.3	0.6	37.8	0.7
CN1CCN(c2ccc([N+](=O)[O-])c(-n3nc(-c4ccccc4)c4ccccc4c3=O)c2)CC1	0.7	0.8	20.1	0.5	45.1	4.4
O=C1CC(SCc2nc3ccccc3[nH]2)C(=O)N1c1ccc(Cl)cc1 (stereo unspecified)	4.6	0.7	31.8	0.8	24.6	-0.5
CCCN(C(=S)Nc1ccccc1)C1CCS(=O)(=O)C1 (stereo unspecified)	-3.6	1	1.6	1	-2.4	1.3
